Experimental data published in PubChem BioAssay.
Unmarked numbers belong to inactive results. How the calls were made is not given here.

Target: Pantothenate synthetase (Mycobacterium tuberculosis (strain ATCC 25618 / H37Rv)) (UniProt P9WIL5)
Test: Recombinant Mtb pantothenate synthetase (PanC) inhibitors, coupled enzyme, confirmatory (AID 375);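 further: 0% = full reaction with vehicle and 100% = no enzyme background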
Details: coupled enzyme assay; at 10 µM, hits give high values

Pantothenate synthetase (Mycobacterium tuberculosis (strain ATCC 25618 / H37Rv)), sequence (P9WIL5 whole entry, looked up): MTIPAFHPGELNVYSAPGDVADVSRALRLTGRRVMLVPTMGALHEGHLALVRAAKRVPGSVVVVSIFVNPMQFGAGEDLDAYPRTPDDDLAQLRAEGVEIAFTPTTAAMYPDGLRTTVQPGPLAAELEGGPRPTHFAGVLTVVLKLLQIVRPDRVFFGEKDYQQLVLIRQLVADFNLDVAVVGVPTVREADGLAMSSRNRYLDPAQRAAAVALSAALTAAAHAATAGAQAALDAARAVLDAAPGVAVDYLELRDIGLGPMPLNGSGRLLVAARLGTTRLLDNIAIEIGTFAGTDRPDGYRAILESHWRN

| SMILES | inhibition [%] |
| --- | --- |
| O=C(O)CCC(=O)c1c[nH]c2ccccc12 | 3 |
| Cc1onc(-c2ccccc2)c1C(=O)N1CCOCC1 | 9 |
| O=C(Nc1cnn(C23CC4CC(CC(C4)C2)C3)c1)c1cnn2c(C(F)(F)F)cc(-c3ccco3)nc12 | 0 |
| Cc1cc(OC(=O)N2CCOCC2)cc(C)c1Cl | 0 |
| COc1ccc(-c2ccc(CCC(=O)O)n2NC(=O)c2cccs2)cc1 | 0 |
| CCOC(=O)CNC(=O)CSc1nc(N)cc(N)n1 | 1 |
| N#Cc1c(-c2ccc3c(c2)OCO3)csc1N | 9 |
| COC(=O)C1=C(CSCc2ccco2)NC(=O)NC1c1cc(C)ccc1C (configuration not stated) | 3 |
| CCOC(=O)N1CCC(NC(=O)Cn2ncc3c4ccccc4n(C)c3c2=O)CC1 | 5 |
| CN1C(=O)c2c(sc3c2CCCC3)NC1c1ccccc1O (configuration not stated) | 0 |
| Cc1cccc(C)c1OCc1nnc(SCC(=O)Nc2ccccc2F)o1 | 0 |
| COC(=O)c1c(O)ccc(Oc2ccccc2)c1C(=O)OC | 0 |
| COc1ccc2[nH]c(=O)c(CN(CC3CCCO3)C(=O)Nc3ccc(F)cc3)cc2c1 (configuration not stated) | 0 |
| O=C(CCCSc1nc2ccccc2s1)NC1=NCCS1 | 0 |
| COc1ccc(S(=O)(=O)NCC(=O)N(CC(=O)NCC2CCCO2)c2ccccc2C)cc1 (configuration not stated) | 8 |
| CCN(CC)C(c1ccc(C)cc1)c1nnnn1C1CCCCC1 (configuration not stated) | 0 |
| COC(=O)c1ccccc1NC(=O)Cn1c(-c2nonc2N)nc2ccccc21 | 0 |
